Experimental data: PubChem BioAssay (Tox21)
Inconclusive results are not listed. Where a call stands in place of a potency, no number is given. Calls of active or inactive are those of the source. The call rests on the fitted dose curve; in most records, active means well fitted activation curve with a large enough effect in the repeat runs; inconclusive means weak or mixed curves; inactive means flat fitted curve, though single readings scatter.

Experiment: Caspase-3/7 induction in HepG2 cells by small molecules, qHTS assay (AID 1346978); further: nearly all actives have a fitted effect of over 15% in size
Conditions: HepG2 caspase-3/7 activation, Caspase-Glo luminescence, 17 h; series mostly up to 92.4 µM
Source text: National Center for Advancing Translational Sciences [NCATS] NIH Chemical Genomics Center [NCGC] U.S. Environmental Protection Agency [EPA] National Institutes of Environmental Health Sciences [NIEHS] National Toxicology Program [NTP] Assay overview: Apoptosis is a process of programmed cell death and plays a central role in the development of multicellular organisms. It is a highly regulated process and induces cell death by activating caspases, which are the members of cysteine aspartic acid-specific protease (caspase) family. Caspases involved in apoptosis are classified by their mechanism of action as initiator caspases (caspase-2, -8, -9 and -10) and executioner caspases (caspase-3, -6, and -7). Inhibition of apoptosis results in number of cancers, autoimmune diseases, inflammatory diseases and viral infection. To identify small molecule compounds that induce apoptosis, a homogeneous, luminescent Caspase-Glo 3/7 assay was used. Wild type HepG2 cells were used to screen Tox21 libraries for identifying caspase-3/7 activity inducers.
Assay Protocol Summary: HepG2 cells were dispensed at 2,000 per well in 5uL of culture medium into white solid bottom 1536-well plates (Corning Life Sciences, Corning, NY) using a Multidrop Combi (Thermo Scientific, Waltham, MA) dispenser. The assay plates were incubated at 37 C and 5% CO2 for 5hr, and then 23nL of compounds dissolved in DMSO and positive control were transferred using a Pintool station (Wako, San Diego, CA). The assay plates were incubated at 37C and 5% CO2 for 17hr. For caspase-3/7 activity read, 4uL of Caspase-Glo 3/7 reagent (Promega Corporation, Madison, WI) was added to each well of the assay plates using Flying Reagent Dispenser (FRD, Aurora Discovery, San Diego, CA) and incubated the assay plates at room temperature for 30min. The luminescence signal was quantified using a ViewLux plate reader (Perkin Elmer, Shelton, CT).

| Compound | Potency |
| --- | --- |
| Cc1ccc(S(=O)(=O)NC(=O)NC2CCCC2)cc1 | inactive |
| COc1ccc(CN(CCN(C)C)c2ncccn2)cc1 | inactive |
| COc1ccnc2c1CCCCC2S(=O)c1nc2ccccc2[nH]1 (stereo not given) | inactive |
| CC(=O)c1cccnc1 | inactive |
| CC(=O)Nc1cccc(N)c1 | inactive |
| CC1(C)CC(=O)CC(C)(C)N1 | inactive |
| Cc1cc(C)c(C)c(O)c1 | inactive |
| Cc1ccc(Cl)c(OCC(O)CNC(C)(C)C)c1 (stereo not given) | inactive |
| C=CCCC | inactive |
| COc1cc(C)c(Cc2cnc(N)nc2N)cc1OC | inactive |
| CCC[Si](OC)(OC)OC | inactive |
| CCCC(=O)OCCC(C)C | inactive |
| O=C1CCCN1CCO | inactive |
| CC/C=C\CCO | inactive |
| CC(=O)Oc1cccc2c1C(=O)c1c(OC(C)=O)cc(C(=O)O)cc1C2=O | inactive |
| CCCCCCC/C=C/C=O | inactive |
| C/C=C1\[C@H]2C=C(C)C[C@]1(N)c1ccc(=O)[nH]c1C2 | inactive |
| CC(=O)Nc1ccccc1O | inactive |
| OCCc1ccncc1 | inactive |
| O=C(O)c1cccc(C(=O)O)c1C(=O)O | inactive |

| Compound | Potency |
| --- | --- |
| O=C(N[C@@H](Cc1ccccc1)[C@@H](O)C(=O)N1C[C@@H](O)[C@@H](O)C1)c1cc2cc(Cl)ccc2[nH]1 | inactive |
| Clc1nc2ccccc2nc1Cl | inactive |
| CCC(CC)C(=O)O | inactive |
| O=C1c2ccccc2C(=O)c2c1ccc(O)c2O | inactive |
| CCC(C(=O)O)c1ccc(N2Cc3ccccc3C2=O)cc1 (stereo not given) | inactive |
| O=[N+]([O-])c1cccc(I)c1 | inactive |
| Cc1ccc2c(Cl)cc(Cl)c(O)c2n1 | inactive |
| C[C@H](N)C(=O)N[C@@H](C)C(=O)NC1[C@H]2CN(c3nc4c(cc3F)c(=O)c(C(=O)O)cn4-c3ccc(F)cc3F)C[C@@H]12 (stereo not given in full) | inactive |
| CC[C@H](NC(C)C)[C@H](O)c1ccc(O)c2[nH]c(=O)ccc12 | inactive |
| CCCCCCOC(=O)c1ccccc1 | inactive |
| C(/C=C/C=C/Nc1ccccc1)=Nc1ccccc1 | inactive |
| OCCOc1cccc(OCCO)c1 | inactive |
| COC(=O)/C=C/C(C)=C\C=C\C(C)=C\C=C\C=C(C)\C=C\C=C(C)\C=C\C(=O)O | inactive |
| COC(=O)Cc1cccc2ccccc12 | inactive |
| Clc1ccccc1-c1nc(-c2ccncc2)no1 | inactive |
| CCCN(C1CCN(C(=O)C2CCNCC2)CC1)[C@@H]1CCc2ccc(OC)cc2C1 | inactive |
| Nc1ccc(C(=O)Oc2ccccc2)c(O)c1 | inactive |
| Cc1cc(C)n(CO)n1 | inactive |
| CCOc1cc(OCC)c(C(C)=O)cc1OCC | inactive |
| O=C(Nc1ccccc1)c1cc([N+](=O)[O-])ccc1Cl | inactive |
